Assay results reported in PubChem BioAssay AID1159580 (chemical genetic matrix, 2015).
Screen size: about 5,500 compounds; about 2,000 (36%) were called active. Inconclusive results (about 18%) are left out. No stated cut-off is given here; in the data, active means normalized growth mostly below about 0.91 (no sharp cut-off); inconclusive means no clear call, values can overlap the other calls; inactive means mostly above about 0.92. The list shows a part of the results.

Test: chemical genetic growth profiling, strain panel (AID 1159580);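 further: tested at 20 µM; growth read once vehicle control cultures reached saturation at 30 °C; 1 = growth at the plate median or of vehicle wells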
Conditions: growth OD

Measured: normalized growth

COC(=O)C[C@H]1C(C)(C)[C@@H](OC(C)=O)[C@@H]2CC3=C4CC(=O)O[C@@H](c5ccoc5)[C@]4(C)CCC3[C@@]1(C)C2=O (some centres not stated)
inactive: S. cerevisiae deletion strains, locus YJR066W, strain TOR1, stronger effect = lower value 0.954 | S. cerevisiae deletion strains, locus YJR075W, strain HOC1, stronger effect = lower value 0.997 | S. cerevisiae deletion strains, locus YKL009W, strain mrt4, stronger effect = lower value 0.986 | S. cerevisiae deletion strains, locus YKL068W, stronger effect = lower value 1 | S. cerevisiae deletion strains, locus YKL085W, strain MDH1 (second series), stronger effect = lower value 0.993 | S. cerevisiae deletion strains, locus YKL085W, strain MDH1, stronger effect = lower value 0.993 | S. cerevisiae deletion strains, locus YKL160W, strain elf1, stronger effect = lower value 1.02 | S. cerevisiae deletion strains, locus YKR001C, strain vps1, stronger effect = lower value 1.01 | S. cerevisiae deletion strains, locus YKR026C, strain gcn3, stronger effect = lower value 0.992 | S. cerevisiae deletion strains, locus YKR091W, strain srl3, stronger effect = lower value 0.996 | S. cerevisiae deletion strains, locus YLL001W, strain dnm1, stronger effect = lower value 0.949 | S. cerevisiae deletion strains, locus YLL026W, stronger effect = lower value 0.998 | S. cerevisiae deletion strains, locus YLL041C, strain sdh2, stronger effect = lower value 0.997 | S. cerevisiae deletion strains, locus YLR027C, strain aat2, stronger effect = lower value 0.998 | S. cerevisiae deletion strains, locus YLR039C, strain RIC1, stronger effect = lower value 0.993 | S. cerevisiae deletion strains, locus YLR058C, strain SHM2, stronger effect = lower value 1 | S. cerevisiae deletion strains, locus YLR102C, strain apc9, stronger effect = lower value 1.01 | S. cerevisiae deletion strains, locus YLR113W, strain HOG1, stronger effect = lower value 1.03 | S. cerevisiae deletion strains, locus YLR221C, strain rsa3, stronger effect = lower value 0.961 | S. cerevisiae deletion strains, locus YLR258W, strain gsy2, stronger effect = lower value 1.01 | S. cerevisiae deletion strains, locus YLR262C, strain YPT6 (second series), stronger effect = lower value 1.02 | S. cerevisiae deletion strains, locus YLR268W, strain sec22, stronger effect = lower value 0.993 | S. cerevisiae deletion strains, locus YLR320W, strain mms22, stronger effect = lower value 0.978 | S. cerevisiae deletion strains, locus YLR330W, strain CHS5, stronger effect = lower value 1 | S. cerevisiae deletion strains, locus YLR342W, strain FKS1 (second series), stronger effect = lower value 1.02 | S. cerevisiae deletion strains, locus YLR342W, strain FKS1, stronger effect = lower value 1.02 | S. cerevisiae deletion strains, locus YLR357W, strain rsc2, stronger effect = lower value 1.01 | S. cerevisiae deletion strains, locus YLR370C, strain arc18, stronger effect = lower value 0.986 | S. cerevisiae deletion strains, locus YLR371W, strain rom2, stronger effect = lower value 0.983 | S. cerevisiae deletion strains, locus YLR384C, strain iki3, stronger effect = lower value 0.985 | S. cerevisiae deletion strains, locus YLR418C, strain cdc73, stronger effect = lower value 1.04 | S. cerevisiae deletion strains, locus YML016C, strain PPZ1, stronger effect = lower value 0.992 | S. cerevisiae deletion strains, locus YML032C, strain rad52, stronger effect = lower value 0.974 | S. cerevisiae deletion strains, locus YML120C, strain ndi1, stronger effect = lower value 1.01 | S. cerevisiae deletion strains, locus YML124C, strain tub3, stronger effect = lower value 1.01 | S. cerevisiae deletion strains, locus YMR058W, strain fet3, stronger effect = lower value 0.993 | S. cerevisiae deletion strains, locus YMR078C, strain ctf18, stronger effect = lower value 1.01 | S. cerevisiae deletion strains, locus YMR125W, strain sto1, stronger effect = lower value 1.01 | S. cerevisiae deletion strains, locus YMR129W, stronger effect = lower value 0.988 | S. cerevisiae deletion strains, locus YMR205C, strain PFK2, stronger effect = lower value 1.02 | S. cerevisiae deletion strains, locus YMR223W, strain ubp8, stronger effect = lower value 0.998 | S. cerevisiae deletion strains, locus YMR231W, strain pep5, stronger effect = lower value 0.998 | S. cerevisiae deletion strains, locus YMR263W, strain SAP30, stronger effect = lower value 1.01 | S. cerevisiae deletion strains, locus YMR307W, strain GAS1, stronger effect = lower value 0.927 | S. cerevisiae deletion strains, locus YNL067W, strain RPL9B, stronger effect = lower value 1.01 | S. cerevisiae deletion strains, locus YNL071W, strain lat1, stronger effect = lower value 1 | S. cerevisiae deletion strains, locus YNL128W, strain TEP1, stronger effect = lower value 0.99 | S. cerevisiae deletion strains, locus YNL153C, strain GIM3, stronger effect = lower value 1.02 | S. cerevisiae deletion strains, locus YNL183C, strain NPR1, stronger effect = lower value 0.958 | S. cerevisiae deletion strains, locus YNL209W, strain ssb2, stronger effect = lower value 1 | S. cerevisiae deletion strains, locus YNL233W, strain BNI4, stronger effect = lower value 1.01 | S. cerevisiae deletion strains, locus YNL248C, strain rpa49, stronger effect = lower value 0.961 | S. cerevisiae deletion strains, locus YNL250W, strain rad50, stronger effect = lower value 1 | S. cerevisiae deletion strains, locus YNL271C, strain bni1, stronger effect = lower value 0.982 | S. cerevisiae deletion strains, locus YNL298W, strain CLA4, stronger effect = lower value 1.01 | S. cerevisiae deletion strains, locus YNL307C, strain MCK1, stronger effect = lower value 1.01 | S. cerevisiae deletion strains, locus YNL322C, strain KRE1 (second series), stronger effect = lower value 1.01 | S. cerevisiae deletion strains, locus YNR049C, strain mso1, stronger effect = lower value 0.994 | S. cerevisiae deletion strains, locus YNR052C, strain pop2, stronger effect = lower value 1.01 | S. cerevisiae deletion strains, locus YOL012C, strain htz1 1.31 | S. cerevisiae deletion strains, locus YOL147C, strain pex11, stronger effect = lower value 0.999 | S. cerevisiae deletion strains, locus YOR001W, strain rrp6, stronger effect = lower value 0.939 | S. cerevisiae deletion strains, locus YOR061W, strain CKA2, stronger effect = lower value 0.995 | S. cerevisiae deletion strains, locus YOR069W, strain VPS5, stronger effect = lower value 1 | S. cerevisiae deletion strains, locus YOR070C, strain gyp1, stronger effect = lower value 0.991 | S. cerevisiae deletion strains, locus YOR080W, strain dia2, stronger effect = lower value 0.987 | S. cerevisiae deletion strains, locus YOR083W, strain WHI5, stronger effect = lower value 1.02 | S. cerevisiae deletion strains, locus YOR106W, strain vam3, stronger effect = lower value 1.02 | S. cerevisiae deletion strains, locus YOR136W, strain idh2, stronger effect = lower value 0.987 | S. cerevisiae deletion strains, locus YOR144C, strain elg1, stronger effect = lower value 0.998 | S. cerevisiae deletion strains, locus YOR184W, strain ser1, stronger effect = lower value 0.987 | S. cerevisiae deletion strains, locus YOR231W, strain MKK1, stronger effect = lower value 0.988 | S. cerevisiae deletion strains, locus YOR265W, strain rbl2, stronger effect = lower value 1 | S. cerevisiae deletion strains, locus YOR270C, strain vph1, stronger effect = lower value 0.888 | S. cerevisiae deletion strains, locus YOR290C, strain snf2, stronger effect = lower value 1.03 | S. cerevisiae deletion strains, locus YOR316C, strain cot1, stronger effect = lower value 1.01 | S. cerevisiae deletion strains, locus YPL051W, strain arl3, stronger effect = lower value 1 | S. cerevisiae deletion strains, locus YPL078C, strain atp4, stronger effect = lower value 1.01 | S. cerevisiae deletion strains, locus YPL106C, strain sse1, stronger effect = lower value 1.04 | S. cerevisiae deletion strains, locus YPL240C, strain hsp82, stronger effect = lower value 1 | S. cerevisiae deletion strains, locus YPL256C, strain CLN2, stronger effect = lower value 0.983 | S. cerevisiae deletion strains, locus YPR119W, strain clb2, stronger effect = lower value 0.996 | S. cerevisiae deletion strains, locus YPR141C, strain kar3, stronger effect = lower value 1 | S. cerevisiae deletion strains, locus YPR163C, strain tif3, stronger effect = lower value 1 | S. cerevisiae deletion strains, locus YPR167C, strain met16, stronger effect = lower value 0.995 | S. cerevisiae deletion strains, strain wtn01, stronger effect = lower value 0.978 | S. cerevisiae strains, strain wild type, stronger effect = lower value 0.997
